Test results: the supplement of paper PMC11732987, “Enantioselective OTUD7B fragment discovery through chemoproteomics screening and high-throughput optimisation” (Communications Chemistry, 2025)

Legend:
Experiment in all cases: log2 ratio of Biotin-Ahx-Ub-VS probe labelling (fragment/DMSO); higher = less target engagement (more negative = stronger competition), active = hit call of the paper (q ≤ 0.05, log2 ratio ≤ -1)
Details in all cases: compound concentration: 200 uM; treatment time: 3 h
[1] = target: T1, ALG13 (UniProt Q9NP73)
T1 sequence (whole entry): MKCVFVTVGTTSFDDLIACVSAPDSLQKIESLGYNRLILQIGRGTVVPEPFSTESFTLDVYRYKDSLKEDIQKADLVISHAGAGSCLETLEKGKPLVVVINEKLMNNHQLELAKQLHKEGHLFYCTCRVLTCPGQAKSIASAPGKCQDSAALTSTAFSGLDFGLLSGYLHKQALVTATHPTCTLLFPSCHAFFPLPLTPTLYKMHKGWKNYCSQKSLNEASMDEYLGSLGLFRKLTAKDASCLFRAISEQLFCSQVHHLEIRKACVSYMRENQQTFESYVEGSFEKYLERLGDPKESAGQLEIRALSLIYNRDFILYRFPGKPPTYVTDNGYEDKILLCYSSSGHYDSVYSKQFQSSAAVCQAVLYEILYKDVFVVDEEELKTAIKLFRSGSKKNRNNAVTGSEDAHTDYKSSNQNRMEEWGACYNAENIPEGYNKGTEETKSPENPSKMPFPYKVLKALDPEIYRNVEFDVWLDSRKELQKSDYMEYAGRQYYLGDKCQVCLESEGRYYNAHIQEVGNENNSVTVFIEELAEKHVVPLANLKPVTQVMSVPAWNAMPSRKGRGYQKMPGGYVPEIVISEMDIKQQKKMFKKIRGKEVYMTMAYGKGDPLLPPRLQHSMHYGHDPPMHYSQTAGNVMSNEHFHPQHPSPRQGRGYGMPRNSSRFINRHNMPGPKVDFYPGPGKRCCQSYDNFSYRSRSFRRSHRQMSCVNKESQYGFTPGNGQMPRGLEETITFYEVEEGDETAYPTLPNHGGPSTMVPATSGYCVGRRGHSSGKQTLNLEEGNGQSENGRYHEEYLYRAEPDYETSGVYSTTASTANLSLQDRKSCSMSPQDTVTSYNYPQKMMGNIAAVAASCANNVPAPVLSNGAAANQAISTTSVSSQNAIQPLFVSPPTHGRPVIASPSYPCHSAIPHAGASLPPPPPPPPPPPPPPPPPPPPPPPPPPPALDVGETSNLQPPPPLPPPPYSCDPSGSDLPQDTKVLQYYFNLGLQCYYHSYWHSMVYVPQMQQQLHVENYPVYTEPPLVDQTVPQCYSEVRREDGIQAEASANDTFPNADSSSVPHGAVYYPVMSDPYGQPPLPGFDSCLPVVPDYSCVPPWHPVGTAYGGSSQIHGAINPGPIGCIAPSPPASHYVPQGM
Summary of the method: (§1)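 HEK293T lysate (495 µg per sample, in Tris/CHAPS/IGEPAL buffer with protease inhibitors) was exposed in triplicate for 3 h to fragment at 200 µM or to vehicle, then to Biotin-Ahx-Ub-VS at 0.5 µM final for 1 h. Labelled DUBs were enriched on NeutrAvidin, digested with LysC and trypsin, and analysed by diaPASEF LC-MS/MS. Spectronaut label-free quantities were normalised to the global median, and values are average log2 ratios of fragment over vehicle from an unpaired t-test. Only proteins with ≥2 unique peptides were used.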

[2] = target: ATXN3 (UniProt P54252)
Summary of the method: as §1

[3] = target: T2, BAP1 (UniProt Q92560)
T2 sequence (whole entry): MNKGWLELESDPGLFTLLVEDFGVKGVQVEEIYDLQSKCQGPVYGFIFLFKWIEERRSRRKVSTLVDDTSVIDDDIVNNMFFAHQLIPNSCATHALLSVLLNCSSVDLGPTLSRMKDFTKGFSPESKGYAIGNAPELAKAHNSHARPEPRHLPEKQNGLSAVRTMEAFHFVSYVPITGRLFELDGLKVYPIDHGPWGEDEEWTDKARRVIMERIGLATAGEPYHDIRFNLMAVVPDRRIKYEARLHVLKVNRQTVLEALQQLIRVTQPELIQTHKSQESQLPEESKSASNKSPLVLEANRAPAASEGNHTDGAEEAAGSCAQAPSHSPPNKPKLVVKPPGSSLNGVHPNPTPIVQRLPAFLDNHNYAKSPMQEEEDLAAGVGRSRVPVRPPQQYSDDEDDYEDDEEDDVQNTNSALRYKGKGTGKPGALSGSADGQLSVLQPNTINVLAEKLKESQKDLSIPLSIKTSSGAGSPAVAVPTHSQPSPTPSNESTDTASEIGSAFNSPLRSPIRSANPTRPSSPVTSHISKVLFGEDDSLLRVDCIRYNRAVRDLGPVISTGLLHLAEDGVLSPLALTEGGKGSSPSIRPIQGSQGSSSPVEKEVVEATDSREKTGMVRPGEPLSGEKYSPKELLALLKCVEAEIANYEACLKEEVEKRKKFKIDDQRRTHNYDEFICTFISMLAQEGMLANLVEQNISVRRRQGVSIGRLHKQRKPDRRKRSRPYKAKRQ
Summary of the method: as §1

[4] = target: EIF3F (UniProt O00303)
Summary of the method: as §1

[5] = target: EIF3H (UniProt O15372)
Summary of the method: as §1

[6] = target: T3, FAM105A (UniProt Q9NUU6)
T3 sequence (whole entry): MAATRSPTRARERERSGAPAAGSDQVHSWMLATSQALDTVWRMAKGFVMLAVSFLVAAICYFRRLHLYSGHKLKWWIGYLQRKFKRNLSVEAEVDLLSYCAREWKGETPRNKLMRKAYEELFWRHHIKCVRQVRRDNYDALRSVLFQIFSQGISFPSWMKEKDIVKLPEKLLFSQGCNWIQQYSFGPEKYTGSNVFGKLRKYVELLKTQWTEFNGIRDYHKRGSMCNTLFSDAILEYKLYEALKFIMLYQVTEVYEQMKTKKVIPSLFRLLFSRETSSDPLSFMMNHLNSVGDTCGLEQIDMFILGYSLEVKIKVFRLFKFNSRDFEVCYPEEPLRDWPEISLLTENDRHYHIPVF
Summary of the method: as §1

[7] = target: OTUB1 (UniProt Q96FW1)
Summary of the method: as §1

[8] = target: T4, OTUD4 (UniProt Q01804)
T4 sequence (whole entry): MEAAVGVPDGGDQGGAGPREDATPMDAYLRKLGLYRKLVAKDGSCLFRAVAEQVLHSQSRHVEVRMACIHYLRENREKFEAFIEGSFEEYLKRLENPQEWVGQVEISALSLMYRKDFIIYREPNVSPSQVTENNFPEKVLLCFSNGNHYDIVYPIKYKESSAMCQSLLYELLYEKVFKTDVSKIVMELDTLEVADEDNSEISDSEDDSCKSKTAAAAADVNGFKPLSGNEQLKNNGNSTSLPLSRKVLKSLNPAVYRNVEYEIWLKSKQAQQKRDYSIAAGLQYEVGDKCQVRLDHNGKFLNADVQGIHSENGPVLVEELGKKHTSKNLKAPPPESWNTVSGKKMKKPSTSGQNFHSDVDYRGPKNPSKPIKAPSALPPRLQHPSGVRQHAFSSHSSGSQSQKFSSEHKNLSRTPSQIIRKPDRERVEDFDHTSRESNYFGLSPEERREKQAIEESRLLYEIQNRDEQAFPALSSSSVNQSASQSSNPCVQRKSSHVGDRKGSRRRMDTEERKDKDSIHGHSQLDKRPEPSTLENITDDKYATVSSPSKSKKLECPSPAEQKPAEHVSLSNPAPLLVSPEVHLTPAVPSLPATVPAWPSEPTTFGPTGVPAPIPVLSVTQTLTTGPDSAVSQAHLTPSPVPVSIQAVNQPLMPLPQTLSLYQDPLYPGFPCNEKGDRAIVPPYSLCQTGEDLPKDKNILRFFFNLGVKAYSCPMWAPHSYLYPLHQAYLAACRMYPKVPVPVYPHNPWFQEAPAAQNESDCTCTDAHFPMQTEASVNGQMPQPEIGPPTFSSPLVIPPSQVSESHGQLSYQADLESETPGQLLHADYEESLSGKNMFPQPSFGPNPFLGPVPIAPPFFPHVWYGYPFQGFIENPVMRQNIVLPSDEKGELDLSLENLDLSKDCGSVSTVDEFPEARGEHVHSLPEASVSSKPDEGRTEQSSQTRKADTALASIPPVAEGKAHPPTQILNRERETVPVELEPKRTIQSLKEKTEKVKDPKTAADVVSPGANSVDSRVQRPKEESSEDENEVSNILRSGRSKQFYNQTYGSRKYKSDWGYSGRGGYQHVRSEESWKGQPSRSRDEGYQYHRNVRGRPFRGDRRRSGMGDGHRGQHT
Summary of the method: as §1

[9] = target: T5, OTUD5 (UniProt Q96G74)
T5 sequence (whole entry): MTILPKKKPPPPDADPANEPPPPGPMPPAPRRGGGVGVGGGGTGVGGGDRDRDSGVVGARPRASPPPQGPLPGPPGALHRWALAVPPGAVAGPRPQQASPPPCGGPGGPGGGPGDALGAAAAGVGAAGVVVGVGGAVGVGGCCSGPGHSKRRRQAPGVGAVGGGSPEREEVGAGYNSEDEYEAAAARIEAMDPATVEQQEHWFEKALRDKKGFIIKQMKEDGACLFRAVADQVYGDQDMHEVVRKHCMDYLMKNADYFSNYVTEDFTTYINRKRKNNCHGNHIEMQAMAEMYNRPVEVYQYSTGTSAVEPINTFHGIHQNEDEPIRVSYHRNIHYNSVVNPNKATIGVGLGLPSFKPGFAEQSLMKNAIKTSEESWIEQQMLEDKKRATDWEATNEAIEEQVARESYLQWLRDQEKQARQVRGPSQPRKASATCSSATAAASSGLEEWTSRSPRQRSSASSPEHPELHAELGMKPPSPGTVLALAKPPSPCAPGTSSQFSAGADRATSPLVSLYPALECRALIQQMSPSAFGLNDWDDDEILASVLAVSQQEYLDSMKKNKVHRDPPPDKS
Summary of the method: as §1

Measured: log2 ratio of Biotin-Ahx-Ub-VS probe labelling

Sequence of ATXN3 (P54252 whole entry): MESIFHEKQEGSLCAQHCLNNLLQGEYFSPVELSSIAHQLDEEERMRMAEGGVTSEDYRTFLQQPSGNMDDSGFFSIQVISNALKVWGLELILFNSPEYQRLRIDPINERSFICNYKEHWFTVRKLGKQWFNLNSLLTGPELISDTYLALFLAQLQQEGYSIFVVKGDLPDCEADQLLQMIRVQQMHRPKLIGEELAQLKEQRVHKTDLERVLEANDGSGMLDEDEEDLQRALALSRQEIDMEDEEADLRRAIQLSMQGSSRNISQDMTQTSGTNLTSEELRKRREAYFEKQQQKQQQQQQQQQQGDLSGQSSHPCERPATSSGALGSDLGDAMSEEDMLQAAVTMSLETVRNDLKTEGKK
Sequence of OTUB1 (Q96FW1 whole entry): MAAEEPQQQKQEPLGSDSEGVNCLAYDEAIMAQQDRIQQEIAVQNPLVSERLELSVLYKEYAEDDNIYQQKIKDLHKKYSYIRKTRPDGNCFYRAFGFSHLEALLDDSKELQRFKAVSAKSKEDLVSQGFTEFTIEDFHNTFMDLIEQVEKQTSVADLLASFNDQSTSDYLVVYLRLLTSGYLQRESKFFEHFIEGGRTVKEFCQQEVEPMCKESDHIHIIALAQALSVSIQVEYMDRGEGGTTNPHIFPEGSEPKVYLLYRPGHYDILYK
Sequence of EIF3H (O15372 whole entry): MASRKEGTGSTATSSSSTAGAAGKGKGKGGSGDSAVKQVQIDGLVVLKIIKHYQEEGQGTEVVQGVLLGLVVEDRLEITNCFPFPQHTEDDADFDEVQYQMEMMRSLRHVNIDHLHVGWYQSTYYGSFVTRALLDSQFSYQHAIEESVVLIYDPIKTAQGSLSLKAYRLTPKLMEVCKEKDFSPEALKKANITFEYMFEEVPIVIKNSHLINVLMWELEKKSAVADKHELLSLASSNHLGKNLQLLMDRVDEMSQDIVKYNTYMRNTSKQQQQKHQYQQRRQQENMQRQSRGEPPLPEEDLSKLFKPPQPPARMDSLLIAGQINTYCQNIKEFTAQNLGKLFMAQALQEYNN
Sequence of EIF3F (O00303 whole entry): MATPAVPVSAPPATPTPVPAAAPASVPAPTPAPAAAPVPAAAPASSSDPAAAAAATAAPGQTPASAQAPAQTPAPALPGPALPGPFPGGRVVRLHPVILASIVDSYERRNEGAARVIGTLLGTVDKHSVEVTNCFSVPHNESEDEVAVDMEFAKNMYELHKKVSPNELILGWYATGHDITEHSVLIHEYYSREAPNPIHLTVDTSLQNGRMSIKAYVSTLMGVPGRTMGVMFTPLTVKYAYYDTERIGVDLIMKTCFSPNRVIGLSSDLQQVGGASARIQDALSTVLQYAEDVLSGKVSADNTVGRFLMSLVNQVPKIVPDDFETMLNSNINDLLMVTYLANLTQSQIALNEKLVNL

O=C(CCl)NCC1(c2ccccc2)CC1
inactive: [2] 0.0359 | [4] -0.053 | [5] 0.176 | [6] -0.0439 | [7] 0.0757 | [8] -0.368 | [9] -0.335
active: [1] -1.4 | [3] -1.15
